# Data: PubChem BioAssay AID651674 (The Scripps Research Institute Molecular Screening Center, 2012)
# Hit rate of the full screen: of about 2,200 compounds, about 1,700 (77%) were called active. So high a share suggests a set chosen from earlier hits. Not all results are given here. A number with no mark means an inactive call.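 The calls were made as follows: active = mean inhibition across replicate wells exceeding the computed hit threshold (cut at about 13% in these data); inactive = the rest.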
# Biological target: Hepatocyte nuclear factor 4-alpha (Homo sapiens) (UniProt P41235)
# Sequence (P41235 whole entry, looked up, the tested form may be a part): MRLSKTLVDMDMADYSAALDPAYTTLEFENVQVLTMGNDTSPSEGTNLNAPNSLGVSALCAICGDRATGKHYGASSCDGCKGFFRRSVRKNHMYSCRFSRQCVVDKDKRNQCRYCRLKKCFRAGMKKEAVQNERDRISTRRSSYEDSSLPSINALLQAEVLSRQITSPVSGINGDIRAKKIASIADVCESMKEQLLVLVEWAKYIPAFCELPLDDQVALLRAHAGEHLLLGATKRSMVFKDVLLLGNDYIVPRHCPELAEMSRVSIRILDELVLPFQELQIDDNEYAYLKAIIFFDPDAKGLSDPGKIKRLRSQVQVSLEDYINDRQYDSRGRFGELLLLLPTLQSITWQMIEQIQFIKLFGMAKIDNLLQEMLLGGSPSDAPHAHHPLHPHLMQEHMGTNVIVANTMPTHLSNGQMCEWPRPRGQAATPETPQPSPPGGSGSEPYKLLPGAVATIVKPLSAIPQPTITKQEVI
# Assay: blockers of HNF4 self-association – biochemical, split-luciferase complementation, luminescence, counter-screen for ABHD5-PLIN5 interaction inhibitor project (AID 651674);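 also: light from luciferase halves that rejoin when HNF4 fusion proteins dimerize; 0% = DMSO only wells and the 100% control is not given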
# Settings: HNF4 dimerization, at 4 µM, active compounds read high
row,Structure (SMILES),inhibition
1,O=C1C=C(c2ccc(Cl)cc2)C(=O)N1Nc1ccccc1,107% (active)
2,COc1ccc(-c2cc(C(F)(F)F)nc(S(C)(=O)=O)n2)cc1OC,80.6% (active)
3,CC(=O)N(c1ccc2oc(=O)sc2c1)S(=O)(=O)c1ccc(C)cc1,17.5% (active)
4,O=C(/C=C/c1ccc(Cl)cc1Cl)c1cccnc1,105% (active)
5,Cc1ccc(NC(=O)c2cc(-c3ccc(C)o3)nc3ccccc23)nc1,44.1% (active)
6,COc1ccc2c(c1)c(=Cc1ccc(N(C)C)cc1)c1cc(-c3ccccc3)[n+](C)n12,18.1% (active)
7,O=C1C=CC(=O)N1c1ccc(N2CCCCC2)cc1,101% (active)
8,COC(C/C=C/C(=O)[C@@H](C)OCc1ccccc1)OC,44.4% (active)
9,C=C1C(=O)[C@]23C[C@H]1CCC2[C@@]1(C)C(C[C@@H]3O)[C@](C)(C(=O)O)CC[C@@H]1O (stereo partly drawn),85.8% (active)
10,O=C1C(Cl)=C(Oc2ccccc2)C(=O)c2ccccc21,105% (active)
11,O=c1[nH]c(/C=C\c2cccc(C(F)(F)F)c2)nc(O)c1[N+](=O)[O-],73.2% (active)
12,CCN1/C(=C\c2ccc3ccccc3[n+]2CC)Sc2cc(C)ccc21,22.4% (active)
13,Cc1cccc(NC(=O)c2nc(S(=O)(=O)Cc3ccccc3)ncc2Cl)c1,85.1% (active)
14,O=C(Cn1nc(CNc2ccc(Cl)cc2)[n+]2c1CCCCC2)c1ccc(Cl)cc1,6.95%
15,O=C(CCN1CCc2ccccc2C(O)(c2ccccc2)C1)c1ccc2c(c1)OCCO2 (stereo not drawn),100% (active)
16,Cc1c(CCOC(=O)CC23CC4CC(CC(C)(C4)C2)C3)sc[n+]1Cc1ccc([N+](=O)[O-])cc1,5.79%
17,COc1ccccc1-n1nnnc1S(=O)(=O)Cc1ccc(Cl)cc1,32.1% (active)
18,NC(=O)c1nsc(C(=O)N(CC(=O)NCc2ccc(F)cc2)Cc2ccco2)c1N,2.04%
19,C[C@@H](CN1CCC[C@H]1CN1C(N)=NC[C@@H]1Cc1ccccc1)N1C[C@@H](Cc2ccccc2)N(CCCC2CCCC2)C1=N,6.92%
20,O=C(c1cccnc1)N(c1cc2sc(=O)oc2c2ccccc12)S(=O)(=O)c1ccccc1,104% (active)
21,Cc1[nH]c(=O)c(C(=O)/C=C/c2ccccc2)c2c1CCCC2,37.9% (active)
22,COc1ccc(N/C=C(\C2OC(=O)c3ccccc32)[N+](=O)[O-])cc1 (stereo not drawn),22.1% (active)
23,COC(=O)c1nc(NC(=O)c2ccc(C(C)(C)C)cc2)n[nH]1,4.25%
24,CC(=O)Nc1ccc(C=CC(=O)c2ccc([N+](=O)[O-])cc2)cc1,82.5% (active)
25,N#Cc1ccc(C(C(=O)NCc2ccccc2)n2c(=O)c(-c3ccco3)nc3ccccc32)cc1 (stereo not drawn),46.7% (active)
26,O=C(/C(=C/c1cccc(Cl)c1)c1nc2ccccc2[nH]1)c1ccccc1,92% (active)
27,COc1ccc(-n2cc(CNC3CCOCC3)c(-c3cccc(F)c3)n2)cc1,-1.5%

row,Structure (SMILES),inhibition
1,COc1ccccc1C1/C(=C(/O)c2ccc(C)cc2)C(=O)C(=O)N1Cc1ccco1 (stereo not drawn),10.7%
2,Cc1cccc(CS(=O)(=O)c2ncc(Cl)c(C(=O)Nc3ccc(F)cc3)n2)c1,86.8% (active)
3,O=C(Nc1ccccc1Cl)/C(Cl)=C(\Cl)S(=O)c1ccccc1 (stereo not drawn),108% (active)
4,Cc1nc2sc(C(c3ccco3)N3CCOCC3)c(O)n2n1 (stereo not drawn),-1.74%
5,COc1ccc(C(C[N+](=O)[O-])n2nc(C)cc2C)cc1 (stereo not drawn),87.3% (active)
6,Cc1cccc(NC(=O)c2ccc3nsnc3c2)c1C,-0.5%
7,Cc1cccc(C)c1NC(=O)C(c1ccc(C(F)(F)F)cc1)n1c(=O)c(-c2ccco2)nc2ccccc21 (stereo not drawn),15.7% (active)
8,Cc1cc(-c2n[nH]c(=S)n2/N=C/C(Br)=C/c2ccccc2)n[nH]1,86.5% (active)
9,COC(=O)/C=C\C(=O)Nc1cccc([N+](=O)[O-])c1,109% (active)
10,COC(=O)C1(C)NC(c2ccccc2OC)C2C(=O)N(c3ccccc3)C(=O)C21 (stereo not drawn),2.83%
11,O=C(Nc1ccccc1)c1nnsc1S(=O)(=O)c1ccc(Cl)cc1,100% (active)
12,C=C(C)C(=O)O[C@H]1C/C(C)=C\C(=O)/C=C(\C)[C@H](O)[C@@H]2OC(=O)C(=C)[C@@H]21,54.8% (active)
13,O=[N+]([O-])/C=C/c1ccc2c(ccn2Cc2ccccc2)c1,108% (active)
14,CCc1ccc(NC(=O)CSc2nnc(-c3cnccn3)n2Cc2ccco2)cc1,25.6% (active)
15,Cc1ccc(CS(=O)(=O)c2ncc(Cl)c(C(=O)Nc3nnc(C)s3)n2)cc1,91.8% (active)
16,N#Cc1ccccc1S(=O)(=O)N1CCN(Cc2c(O)ccc3ccccc23)CC1,86.6% (active)
17,Cc1ccc(NC(=O)Cn2sc3ccccc3c2=O)cc1,118% (active)
18,CC(=O)c1ccc(NC(=O)CCc2nnc3ccc(NCc4ccco4)nn23)cc1,2.03%
19,CN(C)CCCNC(=O)/C=C/c1ccc(OCc2c(F)cccc2Cl)cc1,6.86%
20,O=C1/C(=C\c2ccc(O)cc2)CCC1CNc1ccc(Cl)cc1 (stereo not drawn),50% (active)
21,CSc1nnc(NC(=O)c2nc(S(=O)(=O)Cc3ccc(C)cc3)ncc2Cl)s1,50.1% (active)
22,O=c1[nH][nH]c2c1[C@H](c1ccc(Cl)cc1)O[C@H](CCc1ccccc1)C2,12%
23,Cc1ccc(-n2nc(-c3ccco3)cc2C(=O)NCc2cccnc2)cc1,79.1% (active)
24,COc1ccc2sc(-c3ccccc3OC)c(-c3ccc(OCCN4CCCC4)cc3)c2c1,7.03%
25,COC(=O)c1cnn2c(C(F)(F)F)cc(-c3ccco3)nc12,9.71%
26,O=C(/C=C/c1ccc(Cl)c([N+](=O)[O-])c1)c1ccc(O)cc1,72.8% (active)
